Laboratory results: PubChem BioAssay (EPA / NIEHS)
Values joined by “and” are separate entries in the source; they are usually repeats but may differ in a detail not shown here. Identical values can stand only once. Results filed as inconclusive are left out. Some compounds were tested as several samples or in several runs, with calls that do not always agree. Active and inactive are the calls of the source. The calls were made as follows, unless noted: active = hit-call score of the fitted dose curve at least 0.9, where 1 is the maximum; inactive = score below 0.9.

Columns and labels:
[1] = BSK_BT_PBMCCytotoxicity: PBMC Cytotoxicity Assessment in the BioMAP Diversity Plus: BT Assay (AID 2284225); conditions: primary human B cells with PBMC;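 also: PBMC viability measured by Alamar Blue dye reduction fluorescence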
Method in brief: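 Primary human co-culture of B cells and PBMC, pre-dosed 1 h then activated with SEB and TSST-1. Cytotoxicity is taken from Alamar Blue dye reduction, added for 6 h at the end of a 90 h incubation.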

[2] = read-out: Secreted IgG (sIgG), gene 3500; experiment: BSK_BT_sIgG: BioMAP Diversity Plus: BT Assay for Secreted IgG (sIgG) Biomarker Activity (AID 2284226); conditions: primary human B cells with PBMC
Method in brief: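 Human B cell/PBMC co-culture; compound exposure 24 h; sIgG by ELISA; gain-of-signal fit vs DMSO baseline.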

[3] = BSK_BT_Bcell_Proliferation: Viability Assessment in the BioMAP Diversity Plus: BT Assay for B cell Proliferation (AID 2284227); conditions: primary human B cells with PBMC
Method in brief: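 Human B cell/PBMC co-culture; test chemical added; 72 h; TCA fix (10%), 0.1% SRB stain, A560 for total protein as a proliferation read-out; positive-direction fit vs DMSO baseline.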

[4] = IUF_NPC1b_proliferation_BrdU_72hr: Leibniz Research Institute for Environmental Medicine (IUF) 72-hour Neural Progenitor Cell Bromodeoxyuridine (BrdU) Proliferation Assay (NPC1b) (AID 2284207)
Method in brief: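 Luminescent BrdU ELISA measured DNA synthesis during the last 16 h of a 72 h exposure of primary human neural progenitor spheres grown with EGF and FGF. Signal was fitted relative to DMSO controls.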

[5] = IUF_NPC1a_proliferation_area_72hr: Leibniz Research Institute for Environmental Medicine (IUF) 72-hour Neural Progenitor Cell Proliferation Area Assay (NPC1a) (AID 2284208)
Method in brief: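 Measured in 3D suspension: each well held one primary hNPC sphere grown with EGF and FGF at pH 7.2-7.6. Compound stayed on for 72 h, then area was imaged; spheres lacking growth factors defined reduced proliferation.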

[6] = IUF_NPC1_viability_72hr: Viability Assessment at 72 hours in the Leibniz Research Institute for Environmental Medicine (IUF) Neural Progenitor Cell Proliferation Assay (NPC1) (AID 2284209)
Method in brief: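 Alamar blue fluorescence (RFU) after 72 h exposure, normalized to DMSO baseline. hNPC spheres from GW 16-19 fetal cortex, single sphere per well in growth-factor medium; no compound renewal.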

[7] = CCTE_Mundy_HCI_Cortical_Synap_Neur_Matur_NeuriteSpotCountPerNeuriteLength: CCTE's Synaptogenesis and Neurite Maturation Assay in rat cortical cells for Neurite Spot Count per Neurite Length, Mundy Lab (AID 2284210)
Method in brief: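 Read-out: synaptophysin puncta counted along MAP2-stained neurites, normalised to neurite length, by automated high-content imaging. Rat cortical cells; AraC DIV 5; chemical dosing DIV 7; termination DIV 12. DMSO baseline.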

[8] = CCTE_Mundy_HCI_Cortical_Synap_Neur_Matur_BPCount: CCTE's Synaptogenesis and Neurite Maturation Assay in rat cortical cells for Branch Point Count, Mundy Lab (AID 2284211)
Method in brief: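 In this multiplexed morphology assay, cortical cells from rat receive chemicals at DIV 7 and are fixed at DIV 12, then immunostained and imaged; branch points are counted, with DMSO as baseline.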

[9] = CCTE_Mundy_HCI_Cortical_NOG_NeuriteCount: CCTE's Neurite Outgrowth Assay in rat cortical cells for Neurite Count, Mundy Lab (AID 2284212);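 also: cells fixed about two days after chemical exposure began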
Method in brief: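 Rat cortical primary cells; compound added 2 h post-plating, 1/10 dilution of working solution. Anti-betaIII-tubulin/AF488 ICC; ArrayScan neurite count vs DMSO.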

[10] = CCTE_Mundy_HCI_Cortical_NOG_NeuriteLength: CCTE's Neurite Outgrowth Assay in rat cortical cells for Neurite Length, Mundy Lab (AID 2284213);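 also: neurites imaged about 48 to 50 h after chemical exposure began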
Method in brief: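 First, rat primary cortical cells were plated and, 2 h later, given test chemical as a 1/10 dilution. Finally, βIII-tubulin immunostaining enabled automated imaging of neurite length.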

[11] = CCTE_Mundy_HCI_Cortical_Synap_Neur_Matur_NeuriteLength: CCTE's Synaptogenesis and Neurite Maturation Assay in rat cortical cells for Neurite Length, Mundy Lab (AID 2284214)
Method in brief: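 Read-out: high-content imaging of MAP2-labelled neurites, with synaptophysin and Hoechst co-stain, in rat cortical cultures fixed at DIV 12. Activity fitted in positive direction relative to DMSO baseline.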

[12] = CCTE_Mundy_HCI_Cortical_Synap_Neur_Matur_NeuriteSpotCountPerNeuron: CCTE's Synaptogenesis and Neurite Maturation Assay in rat cortical cells for Neurite Spot Count per Neuron Count, Mundy Lab (AID 2284215)
Method in brief: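 Developing rat cortical neurons, with glia suppressed by AraC, are exposed to chemicals from DIV 7 to DIV 12. Automated fluorescence imaging of MAP2-labelled neurites and synaptophysin puncta yields a count per neuron, normalised against DMSO wells.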

[13] = TAMU_PeakParms_SingleDonor1434_Chronotropy: Texas A&M University (TAMU) 1.5-hr Human Induced Pluripotent Stem Cell (iPSC)-derived Cardiomyocytes Calcium (Ca+2) Flux Assay for Cardiotoxicity: Chronotropy (changes in peak frequency) (AID 2284217); conditions: actives raise or lower the signal
Method in brief: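 Beat rate, as mean Ca2+-flux peak frequency, was read from donor 1434 iPSC cardiomyocytes 90 min after exposure to 0.2–100 uM test chemical (0.5% DMSO). Wells that stopped beating were excluded; EC05 from bidirectional DMSO-referenced fitting.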

[14] = CCTE_Mundy_HCI_Cortical_Synap_Neur_Matur_SynapseCount: CCTE's Synaptogenesis and Neurite Maturation Assay in rat cortical cells for Synapse Count, Mundy Lab (AID 2284218)
Method in brief: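 Read-out: synapse number per neuron, automated high-content imaging of fixed cells immunostained for MAP2 and synaptophysin plus Hoechst nuclei. Rat primary cortical cultures, AraC at DIV 5, chemical dosing DIV 7–12. Positive-direction fit relative to DMSO.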

[15] = CCTE_Mundy_HCI_hN2_NOG_NeuriteCount: CCTE's Neurite Outgrowth Assay in human hN2 cells for Neurite Count, Mundy Lab (AID 2284219; active = hit-call score of the fitted dose curve at least 0.9, where 1 is the maximum)
Method in brief: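 In this morphology assay, hNP1-derived neurons received test chemical 2 h post-plating and were fixed two days later in warm paraformaldehyde/sucrose containing Hoechst 33342. Neurites, labelled by rabbit anti-βIII-tubulin (1:800) and Alexa Fluor-488 (1:500), were counted automatically.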

[16] = CCTE_Mundy_HCI_hN2_NOG_NeuriteLength: CCTE's Neurite Outgrowth Assay in human hN2 cells for Neurite Length, Mundy Lab (AID 2284220; active = hit-call score of the fitted dose curve at least 0.9, where 1 is the maximum)
Method in brief: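 Read-out is neurite length from high-content imaging of βIII-tubulin/Alexa Fluor-488-labelled neurons, referenced to DMSO controls.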

[17] = CCTE_Mundy_HCI_hN2_NOG_NeuronCount: CCTE's Neurite Outgrowth Assay in human hN2 cells for Neuron Count, Mundy Lab (AID 2284221; active = hit-call score of the fitted dose curve at least 0.9, where 1 is the maximum)
Method in brief: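 Read-out is the number of betaIII-tubulin-positive neurons imaged by automated high-content analysis, with DMSO as negative control.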

[18] = CCTE_Mundy_HCI_Cortical_Synap_Neur_Matur_NeuriteCount: CCTE's Synaptogenesis and Neurite Maturation Assay in rat cortical cells for Neurite Count, Mundy Lab (AID 2284222);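 as to outcome: exposure from day 7 to day 12 in vitro with readout at day 12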
Method in brief: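 Rat cortical neurons, 96-well; AraC DIV 5; chemical + media change DIV 7; end DIV 12. Fix PFA/Hoechst, anti-MAP2 + anti-synaptophysin IF. HCI neurite count vs DMSO baseline.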

[19] = CCTE_Mundy_HCI_Cortical_Synap_Neur_Matur_CellBodySpotCount: CCTE's Synaptogenesis and Neurite Maturation Assay in rat cortical cells for Cell Body Spot Count, Mundy Lab (AID 2284223)
Method in brief: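 Chemicals were applied to AraC-treated rat primary cortical cells at DIV 7 and measured at DIV 12. Fixed cells were labelled for MAP2, synaptophysin and nuclei, and high-content imaging gave cell body synaptophysin spot counts per neuron relative to DMSO.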

[20] = CCTE_Mundy_HCI_hNP1_Pro_ResponderAvgInten: CCTE's Proliferation Assay in human neuroprogenitor cells, Mundy Lab (AID 2284224; active = hit-call score of the fitted dose curve at least 0.9, where 1 is the maximum;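 also: human neural progenitor cells hNP1 derived from WA09 embryonic stem cells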)
Method in brief: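 Proliferation read as average intensity of BrdU-positive cells, imaged at 26.25 h post-dosing: chemical exposure started after 40–44 h culture, BrdU during final 4 h, paraformaldehyde fixation. Positive-direction fit relative to DMSO.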

Structure (SMILES): CCOP(=S)(OCC)Oc1ccc(S(C)=O)cc1 (configuration not stated)
- outcome [1]: inactive
- outcome [2]: inactive
- outcome [3]: inactive

Structure (SMILES): CCOP(=S)(OCC)Oc1nc(Cl)c(Cl)cc1Cl
- outcome [4]: inactive
- outcome [5]: inactive
- outcome [6]: inactive
- AC50 [7]: 50 µM (active)
- outcome [7]: inactive
- AC50 [8]: 26.7 µM (active)
- AC50 [9]: 32.4 µM (active)
- AC50 [10]: 32 µM (active) and 33.4 µM (active)
- AC50 [11]: 31.2 µM (active) and 29 µM (active)
- AC50 [12]: 50 µM (active) and 24.7 µM (active)
- outcome [13]: inactive
- AC50 [14]: 50 µM (active) and 27.4 µM (active)
- AC50 [15]: 29.1 µM (active)
- AC50 [16]: 28.4 µM (active)
- AC50 [17]: 17.1 µM (active)
- AC50 [18]: 30 µM (active)
- AC50 [19]: 83.2 µM (active)
- outcome [19]: inactive
- AC50 [20]: 24.3 µM (active) and 73.3 µM (active)

Structure (SMILES): Oc1cccc2cccnc12
- outcome [13]: inactive

Structure (SMILES): COP(=S)(OC)Oc1cc(Cl)c(Cl)cc1Cl
- outcome [1]: inactive
- AC50 [2]: 34.3 µM (active)
- outcome [3]: inactive

Structure (SMILES): CC(C)CCCCCCOC(=O)c1ccccc1C(=O)OCCCCCCC(C)C
- outcome [1]: inactive
- outcome [2]: inactive
- outcome [3]: inactive

Structure (SMILES): CCNc1nc(NC(C)(C)C)nc(SC)n1
- outcome [1]: inactive
- AC50 [2]: 26.7 µM (active)
- outcome [3]: inactive

Structure (SMILES): O=C(O)CCC(F)(C(F)(F)F)C(F)(F)F
- outcome [1]: inactive
- outcome [2]: inactive
- outcome [3]: inactive

Structure (SMILES): O=C1C2(Cl)C3(Cl)C4(Cl)C(Cl)(Cl)C5(Cl)C3(Cl)C1(Cl)C5(Cl)C24Cl (configuration not stated)
- outcome [7]: inactive
- AC50 [8]: 22.7 µM (active)
- AC50 [9]: 22.7 µM (active)
- AC50 [10]: 16.7 µM (active)
- AC50 [11]: 21.5 µM (active)
- AC50 [12]: 20.7 µM (active)
- AC50 [14]: 19.3 µM (active)
- AC50 [18]: 24.1 µM (active)
- AC50 [19]: 9.8 µM (active)
- AC50 [20]: 21.7 µM (active)

Structure (SMILES): O=Cc1cccc(Oc2ccccc2)c1
- outcome [1]: inactive
- outcome [2]: inactive
- outcome [3]: inactive

Structure (SMILES): ClC(Cl)=C(Cl)C(Cl)=C(Cl)Cl
- outcome [13]: inactive
- AC50 [1]: 11.1 µM (active)
- outcome [2]: inactive
- AC50 [3]: 14.2 µM (active)

Structure (SMILES): C=C(C)C(=O)[O][Sn]([CH2]CCC)([CH2]CCC)[CH2]CCC
- AC50 [7]: 0.0607 µM (active)
- AC50 [8]: 0.0799 µM (active)
- AC50 [9]: 0.123 µM (active)
- AC50 [10]: 0.0893 µM (active)
- AC50 [11]: 0.161 µM (active)
- AC50 [12]: 0.0597 µM (active)
- AC50 [14]: 0.0672 µM (active)
- AC50 [18]: 0.223 µM (active)
- AC50 [19]: 0.142 µM (active)
- AC50 [20]: 0.249 µM (active)

Structure (SMILES): CC(C)(C)c1cc(O)ccc1O
- outcome [13]: inactive

Structure (SMILES): COP(=O)(OC)O/C(=C\Cl)c1cc(Cl)c(Cl)cc1Cl
- AC50 [4]: 51.5 µM (active)
- AC50 [5]: 41.6 µM (active)
- AC50 [6]: 34.3 µM (active)
- outcome [7]: inactive
- outcome [8]: inactive
- AC50 [9]: 34 µM (active) and 32.9 µM (active)
- AC50 [10]: 32.5 µM (active) and 31.3 µM (active)
- outcome [11]: inactive
- outcome [12]: inactive
- outcome [14]: inactive
- AC50 [15]: 6.28 µM (active)
- AC50 [16]: 5.52 µM (active)
- AC50 [17]: 7.22 µM (active)
- outcome [18]: inactive
- outcome [19]: inactive
- AC50 [20]: 67 µM (active)

Structure (SMILES): CCOC(=O)/C=C(C)/C=C/C[C@@H](C)CCCC(C)C
- AC50 [1]: 23.7 µM (active)
- AC50 [2]: 20 µM (active)
- AC50 [3]: 27 µM (active)
